Measurements taken from ChEMBL document CHEMBL1201862, “PubChem BioAssay data set” (2004).
About 3,300 (6.1%) of roughly 54,000 sequences were called active. Rule as the data show it: active = GI50 up to about 1.1 µM and inactive = higher. The list is a sample of the results. Measured potencies and affinities stand elsewhere.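 All cell lines were grown in 96-well plates and treated with compound for 48 hours. GI50 marks 50% less growth.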

These substances were tested on Malme-3M (assay: NCI tumour cell line growth inhibition, 48 h).
“[Bis(aminomethyl)pentamethylenesilane]tetrachloropaltinum(IV), CHEMBL2146204” gave a GI50 of 1220 nM.
With “[Bis(aminomethyl)tetramethylenesilane]dichloropaltinum(II), CHEMBL2146205” the GI50 was 8590 nM.
Substance “[Bis(aminomethyl)dimethylsilane]tetrachloroplatinum(IV), CHEMBL2146190” has a GI50 of 2770 nM.
“[Bis(aminomethyl)tetramethylenesilane]tetrachloropaltinum(IV), CHEMBL2146189” was tested, and the GI50 was 1620 nM.
Substance “cis-Bis[[(trimethylsilyl)methyl]amino]tetrachloroplatinum(IV), CHEMBL2146191” has a GI50 of 2250 nM.
In the case of “mu-(1,7-nanodiamine-N,N')bis-(cis-aminedichloroplatimum (II)), CHEMBL2146215”, the GI50 is reported as 2410 nM.
With “[Bis(aminomethyl)diethylsilane]tetrachloroplatinum(IV), CHEMBL2146203” the GI50 was 1220 nM.
CISPLATIN, CHEMBL11359 showed a GI50 of 1600 nM.
With “[Bis(aminomethyl)ethylmethylsilane]tetrachloroplatinum(IV), CHEMBL2146192” the GI50 was 2080 nM.
“[Bis(aminomethyl)pentamethylenesilane]dichloropaltinum(II), CHEMBL2146202” was tested, and the GI50 was 1540 nM.
In the case of “[Bis(aminomethyl)dimethylsilane]dichloroplatinum (II), CHEMBL2146201”, the GI50 is reported as 17700 nM.
